MCF10A rerep: induces DNA re-replication in MCF 10a normal breast cells | MCF 10A DNA re-replication, Hoechst nuclear intensity, 48 h | Potency, µM (top dose mostly 46.1 µM), for the others: top-dose activity, positive = re-replication, hits mostly activators | hit rate 2.9% among 350,000 | AID 624296; also: potency is read from the fitted curve at half-maximal effect; % of control where 0% means no effect; nearly all actives have a fitted effect of over 50% in size
D3 ag: agonists of human D3 dopamine receptor. P35462. D3R DiscoveRx beta-arrestin cells, luminescence, 90 min. max activation, %. hit rate 0.58% among 410,000; in the data active = max activation above about 30%; also: 0% is about no effect
Target sequence (P35462 whole entry, looked up): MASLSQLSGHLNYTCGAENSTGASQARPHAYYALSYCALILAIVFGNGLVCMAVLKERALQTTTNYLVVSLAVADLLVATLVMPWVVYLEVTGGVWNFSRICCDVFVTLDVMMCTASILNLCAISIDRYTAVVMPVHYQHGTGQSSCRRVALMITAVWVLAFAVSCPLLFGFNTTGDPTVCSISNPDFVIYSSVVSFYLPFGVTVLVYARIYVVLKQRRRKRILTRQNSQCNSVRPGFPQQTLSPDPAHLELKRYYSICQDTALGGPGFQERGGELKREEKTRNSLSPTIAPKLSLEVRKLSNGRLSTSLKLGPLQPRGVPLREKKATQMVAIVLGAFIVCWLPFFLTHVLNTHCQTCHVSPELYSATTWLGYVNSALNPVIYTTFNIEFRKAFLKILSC
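Agonist mode: compounds and dopamine controls were applied to plated cells for 90 min at 37 degrees C after an overnight attachment at 1500 cells/well. Luminescent read-out followed 30 - 60 minutes at room temperature with DiscoveRx detection reagent.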
SW480 rerep: DNA re-replication induction in SW480 cells | hit rate 1.8% among 340,000 | SW480 DNA re-replication, Hoechst DNA content imaging, 48 h | Potency, µM (top dose mostly 46.1 µM), without a hit: at the top dose re-replication activation, most hits filed as activators; also: potency is read from the fitted curve at half-maximal effect; % of control where 0% means no effect; nearly all actives have a fitted effect of over 55% in size
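Treated cells incubate 48 hr (37 C, 5% CO2), are stained 40 min with Hoechst, and nuclear fluorescence is enumerated; a rise in nuclei with high DNA signal marks re-replication.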
KB-V1 cytotox: KB-V1 MDR subline cytotoxicity; hit rate 3.4% among 400,000; Potency, µM (top dose mostly 46.1 µM), usual class: cytotoxic; KB-V1 MDR cells viability, CellTiter-Glo, 72 h; also: potency is read from the fitted curve at half-maximal effect; % is scaled to controls: 0 for no effect and ±100 for the full control effect; nearly all actives have a fitted effect of over 60% in size
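Cytotoxicity toward P-gp-expressing KB-V1 cells was determined as loss of CellTiter-Glo luminescence after 72 h at 37 degrees C. Compounds were tested in quantitative HTS format across a concentration range, with curves fitted to normalized data.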
DRD3 antagonist: antagonists of human D3 dopamine receptor | P35462 | D3R cells, DiscoveRx beta-arrestin luminescence, antagonist mode; hits give low values | max response, negative = inhibition, % | hit rate 2.5% among 360,000; in the data active = max response below about -50%; inconclusive = no clear call, values can overlap the other calls; also: % is scaled to controls: 0 for no effect and ±100 for the full control effect
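Cells plated overnight at 1500 cells/well, then exposed to library compounds with dopamine controls for 90 minutes at 37 degrees C. DiscoveRx reagent added for 30–60 minutes at room temperature; luminescence read, quantitative HTS format.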
KB-3-1 cytotox: kills parental KB-3-1 adenocarcinoma cells. hit rate 1.4% among 400,000. AID 1347075. Potency, µM (doses to about 46.1 µM), actives largely listed as cytotoxic. KB-3-1 viability, CellTiter-Glo ATP luminescence, 72 h; also: potency is read from the fitted curve at half-maximal effect; % is scaled to controls: 0 for no effect and ±100 for the full control effect; nearly all actives have a fitted effect of over 60% in size
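Screening of KB-3-1 cells (DMEM, 10% FBS, phenol-red free) ran from lowest to highest compound concentration; after 72 h at 37 °C viability was read luminescently and curves fitted.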
* hit, by the source's call; i = inactive; ? = inconclusive; nt = not tested or not shown; ! = a repeat was not active; [ ] = dose if it differs, or a comment. Compounds with a hit are over-represented: about 8.9% of the library has one in this group of screens. Unless noted, calls follow the shape of the dose curve; as a rule, active = well fitted curve in the direction sought with a large enough effect; inconclusive = small, poorly fitted or top-dose-only effect, or another doubt; inactive = no such curve, though single readings can be large; an effect the other way counts as inactive or inconclusive.

SMILES	MCF10A rerep	D3 ag	SW480 rerep	KB-V1 cytotox	DRD3 antagonist	KB-3-1 cytotox
C/C(=N\NC(=O)COc1cccc(C)c1)c1ccc2ccccc2c1O	13µM*	11.5	23.1µM*	i	34.5	?
C/C(=N/NC(=O)c1ccco1)c1cccc(NC(=O)c2ccc(C)s2)c1	3.4%	-26.3	-1.7%	10.3µM*	0.5	i
Cc1cc(C)cc(C(O)c2ncc(-c3ccc4ccccc4c3)[nH]2)c1 (stereo not drawn)	nt	-12.4	nt	i	-55.9*	i
Cc1ccc(NC(=O)c2ccc([N+](=O)[O-])s2)cc1S(=O)(=O)N1CCOCC1	0.5%	4.0	?	i	0.6	18.4µM*
CC(CC(c1ccccc1)c1ccccc1)NC(C)(C)C (stereo not drawn)	nt	-0.7	nt	nt	nt	nt
COCCNc1nc(NCc2cccs2)nc2ccsc12	nt	9.8	nt	i	27.0	i
Cc1c(C(=O)Nc2nccs2)oc2ccc(Br)cc12	?	2.3	10.4%	8.2µM*	4.8	5.8µM*
CC(=NNC(=S)N(Cc1ccccn1)Cc1ccccn1)c1cnccn1	4.61µM*	0.4	?	13µM*	57.2	?
CCOC(=O)[C@]12CCC=C1N(CCC1=CCCCC1)C(=O)[C@H](CC(=O)NCC1CCCCC1)C2	nt	7.7	nt	?	-6.1	i
CCCCOc1ccc(C2C(=O)N(C3CCCCC3)CC(=O)N2C2CCCCC2)cc1 (stereo not drawn)	nt	14.0	nt	nt	nt	nt
C(=N\Nc1nc2ccccc2s1)/c1ccccn1	?	-25.8	?	?	-29.0	?
CC(Cc1ccccc1)NC(=O)CCNNC(=O)c1ccncc1 (stereo not drawn)	nt	-7.2	nt	i	-22.4	i
CCOC(=O)C1=CN(Cc2cccc(-c3cccnc3)c2)S(=O)(=O)N(C)C1C (stereo not drawn)	-3.4%	-24.5	3.5%[9.22 µM]	i	116.4	i
COc1ccc(OC)c(Nc2ncnc3c2cnn3-c2cccc(C)c2)c1	?	-5.8	7.31µM*	?	24.1	?
N#Cc1nc(N2CCCC2)nc(N(c2ccccc2)c2ccccc2)n1	nt	nt	nt	i	nt	i
CCCCCCC(=O)N(O)C1CC(=O)N(c2ccc(Cl)cc2)C1=O (stereo not drawn)	?	-5.1	18.4µM*	i	-17.1	i
COc1cc(-c2nnc(COc3ccc4ccccc4c3)o2)cc(OC)c1OC	?	7.9	-2.2%	23.1µM*	30.9	i
COc1ccc(NC(=S)N(CCN(C)C)C(C)c2ccco2)cc1Cl (stereo not drawn)	29.2%	1.0	-14.7%	23.1µM*	1.5	i
CCOCC(=O)Nc1nc2ccc(OC)cc2s1	-13.4%	-2.2	-9.3%	i	24.3	i
Cc1ccccc1-n1nc(C(=O)c2cccs2)cc(-c2nc3ccccc3[nH]2)c1=N	26.4%	-6.2	?	2.31µM*	-5.3	i
COc1cc(OC)c(NC(=O)/C=C/C(=O)O)cc1Cl	-19.4%	6.2	?	i	-0.5	i
CCN(CCS(=O)(=O)c1ccc(Cl)cc1)Cc1nc2ccccc2c(=O)[nH]1	3.3%	5.1	-7.4%	7.31µM*	44.8	i
CCCN(C(=O)c1cn(C)c(=O)c2cc(OC)c(OC)cc12)c1ccc(CC)cc1	nt	0.9	nt	i	nt	i
CC(C)(C)C1CCc2c(sc(NC(=O)c3cc4ccccc4c(=O)o3)c2C(N)=O)C1 (stereo not drawn)	nt	6.5	nt	i	nt	i
COc1ccc(CCNC(=O)CSc2nnc(-c3ccc(F)cc3)c3ccccc23)cc1OC	8.9%	-2.7	12.0%	7.31µM*	0.0	i
SMILES	MCF10A rerep	D3 ag	SW480 rerep	KB-V1 cytotox	DRD3 antagonist	KB-3-1 cytotox
CCOC(=O)c1cccc2c1-c1ccccc1/C2=N/O	12.3%	30.0	1.6%	i	32.7	i
O=C(CSc1nc(C(F)(F)F)cc(=O)[nH]1)N1CCCCCC1	1.5%	3.5	-4.8%	i	-2.2	i
COc1ccccc1CNC(=O)C1CCCN(c2nc3ccccc3n3cccc23)C1 (stereo not drawn)	nt	-1.3	nt	nt	nt	nt
O=[N+]([O-])c1ccc(O)c(/C=N/Nc2nc3ccccc3[nH]2)c1	8.2µM*	-7.3	22.8%	?	?	?
Cc1ccccc1Cn1nc(C)c(NC(=O)c2sc3ccccc3c2Cl)c1C	?	11.5	10.0%	13µM*	-3.0	?
COc1ccc(S(=O)(=O)NCc2ccc3c(c2)CCN3C(=O)c2ccc(C)cc2)cc1Cl	nt	-8.3	nt	nt	nt	nt
CC(C)C[C@H](CO)N(Cc1ccccc1)S(=O)(=O)N(Cc1ccccc1)[C@@H](CO)CC(C)C	?	58.7*	18.4%	20.6µM*!	101.7	?
c1ccc(N=c2nc(-c3ccccc3)n(-c3ccccc3)s2)cc1	nt	nt	nt	16.4µM*	nt	?
O=S(=O)(NCC(c1ccco1)S(=O)(=O)c1cccs1)c1ccc(F)c(C(F)(F)F)c1 (stereo not drawn)	nt	-6.6	nt	nt	nt	nt
Nc1ccc(Cl)c(S(=O)(=O)Nc2cccc(Cl)c2)c1	0.184µM*	0.1	-62.7%	i	3.1	i
COC(=O)c1cc(C)ccc1/C=C1/Cc2c(C)cc(C)cc2C1=O	2.8%	-11.9	27.4%	16.4µM*	3.0	i
O=C(COC(=O)c1ccccc1Br)NCCC1=CCCCC1	-5.8%	-14.7	?	i	-25.6	i
COc1ccc(C(=O)CSc2nnc(-c3cc4ccccc4cc3O)n2Cc2ccco2)cc1	15.8%	-1.6	13.1%	7.31µM*!	-14.7	?
COC(=O)c1sccc1NC(=O)Nc1ccc(C)cc1	1.3%	54.9*	-8.0%	i	-1.8	i
Cc1ccc(NC(=O)CCNC(=O)c2ccc(Br)cc2)cc1S(=O)(=O)N1CCOCC1	2.4%	9.8	1.2%	i	13.8	i
CC(C)CCSc1nc(N2CCOCC2)c2c(c1C#N)CC(C)(C)OC2	?	12.6	21.6%	8.2µM*	15.2	i
CCCN1C(=O)c2ccccc2NC1c1ccc(OC)cc1OC (stereo not drawn)	-11.9%	-18.8	?	?	-20.0	i
Cc1ccc(/C=N/NC(=O)CSc2nc3ccccc3c(=O)n2-c2ccccc2)s1	-65.0%	4.4	-5.9%	i	1.5	i
COC(=O)c1sccc1NS(=O)(=O)c1ccc(OC)cc1	12.8%	0.1	?	18.4µM*	-5.0	i
O=CNc1ccc(/C=C/c2ccnc3ccccc23)cc1	nt	nt	nt	i	nt	i
c1cncc(Nc2nc(-c3ccncc3)cs2)c1	?	0.0	?	i	20.7	i
CCN(CC)S(=O)(=O)c1ccc(C)c(NC(=O)CNc2cccc(S(=O)(=O)N3CCOCC3)c2)c1	?	5.5	-527.0%	i	7.4	i
Cc1ccc(N=Cc2c(O)n(-c3ccc4c(c3)OCO4)c(=O)c3ccccc23)cc1	?	1.8	?	i	-59.4*	i
